# Data as given in PubChem BioAssay AID1159580 (chemical genetic matrix, 2015).
# Values joined by “and” are separate entries in the source; they are usually repeats but may differ in a detail not shown here. Identical values can stand only once. Hit rate of the full screen: of about 5,500 compounds, about 2,000 (36%) were called active. Another 18% or so got no clear call; they are omitted. The list shows a part of the results. Unmarked numbers belong to inactive results. Cut-off read from the data, not from the text of the source: active = normalized growth mostly below about 0.91 (no sharp cut-off); inconclusive = no clear call, values can overlap the other calls; inactive = mostly above about 0.92.
# Assay: chemical genetic growth profiling, strain panel (AID 1159580);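 note: tested at 20 µM; growth read once vehicle control cultures reached saturation at 30 °C; 1 = growth at the plate median or of vehicle wells; lower values mean less growth of the strain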
# Conditions: S. cerevisiae deletion strains, growth OD
smiles,measurement,setting,value
Oc1cc(O)c2c(c1)O[C@H](c1ccc(O)c(O)c1)[C@H](O)C2,normalized growth,"locus YAL021C, strain ccr4, hits give low values",1.02
same,normalized growth,"locus YAL026C, strain drs2, hits give low values",1.01
same,normalized growth,"locus YAL030W, strain snc1, hits give low values",1
same,normalized growth,"locus YBL061C, strain skt5, hits give low values",1.02
same,normalized growth,"locus YBR009C, strain hhf1, hits give low values",1.02
same,normalized growth,"locus YBR021W, strain FUR4, hits give low values",1.21 [resistant] (active)
same,normalized growth,"locus YBR023C, strain chs3, hits give low values",1.01
same,normalized growth,"locus YBR171W, strain sec66, hits give low values",1.02
same,normalized growth,"locus YBR229C, strain ROT2, hits give low values",1
same,normalized growth,"locus YBR231C, strain swc5, hits give low values",1.02
same,normalized growth,"locus YBR279W, strain paf1, hits give low values",1.01
same,normalized growth,"locus YCL011C, strain gbp2, hits give low values",1.01
same,normalized growth,"locus YCL016C, strain dcc1, hits give low values",1
same,normalized growth,"locus YCL029C, strain bik1, hits give low values",0.976
same,normalized growth,"locus YCL061C, strain MRC1, hits give low values",1.01
same,normalized growth,"locus YCL069W, strain vba3, hits give low values",1.01
same,normalized growth,"locus YCR088W, strain abp1, hits give low values",1.01
same,normalized growth,"locus YDL005C, strain med2, hits give low values",1.01
same,normalized growth,"locus YDL035C, strain GPR1, hits give low values",1.03
same,normalized growth,"locus YDL040C, strain nat1, hits give low values",0.998
same,normalized growth,"locus YDL074C, strain BRE1, hits give low values",1
same,normalized growth,"locus YDL101C, strain DUN1, hits give low values",1
same,normalized growth,"locus YDL185W, strain tfp1, hits give low values",0.953
same,normalized growth,"locus YDL192W, strain arf1, hits give low values",0.992
same,normalized growth,"locus YDR001C, strain nth1, hits give low values",1
same,normalized growth,"locus YDR069C, strain doa4, hits give low values",1
same,normalized growth,"locus YDR101C, strain arx1, hits give low values",0.986
same,normalized growth,"locus YDR137W, strain rgp1, hits give low values",1.02
same,normalized growth,"locus YDR150W, strain NUM1, hits give low values",0.984
same,normalized growth,"locus YDR159W, strain sac3, hits give low values",1.06
same,normalized growth,"locus YDR162C, strain NBP2, hits give low values",1.03
same,normalized growth,"locus YDR195W, strain ref2",0.968
same,normalized growth,"locus YDR297W, strain sur2, hits give low values",1.01
same,normalized growth,"locus YDR318W, strain mcm21, hits give low values",0.995
same,normalized growth,"locus YDR334W, strain swr1, hits give low values",1.01
same,normalized growth,"locus YDR335W, strain msn5, hits give low values",0.994
same,normalized growth,"locus YDR388W, hits give low values",0.995
same,normalized growth,"locus YDR392W, strain spt3, hits give low values",1.01
same,normalized growth,"locus YDR502C, strain sam2, hits give low values",1.01
same,normalized growth,"locus YEL003W, strain gim4, hits give low values",1.01
same,normalized growth,"locus YEL037C, strain rad23, hits give low values",1.02
same,normalized growth,"locus YEL061C, strain CIN8 (second series), hits give low values",1
same,normalized growth,"locus YEL061C, strain CIN8, hits give low values",0.994
same,normalized growth,"locus YER015W, strain faa2, hits give low values",1
same,normalized growth,"locus YER016W, strain bim1, hits give low values",1.01
same,normalized growth,"locus YER110C, hits give low values",0.969
same,normalized growth,"locus YER111C, strain swi4, hits give low values",1
same,normalized growth,"locus YER155C, strain BEM2 (second series), hits give low values",1.02
same,normalized growth,"locus YER155C, strain BEM2, hits give low values",1
same,normalized growth,"locus YER167W, strain BCK2, hits give low values",1.02
same,normalized growth,"locus YFR010W, strain ubp6, hits give low values",1.01
same,normalized growth,"locus YGL078C, strain dbp3, hits give low values",0.997
same,normalized growth,"locus YGL086W, strain mad1, hits give low values",0.994
same,normalized growth,"locus YGL167C, strain pmr1, hits give low values",1.01
same,normalized growth,"locus YGL173C, strain kem1, hits give low values",1.01
same,normalized growth,"locus YGL227W, strain vid30, hits give low values",1.01
same,normalized growth,"locus YGL240W, strain doc1, hits give low values",1.04
same,normalized growth,"locus YGL248W, strain PDE1, hits give low values",1
same,normalized growth,"locus YGL253W, strain hxk2, hits give low values",1.02
same,normalized growth,"locus YGR135W, strain pre9, hits give low values",1.01
same,normalized growth,"locus YGR252W, strain gcn5, hits give low values",1.13
same,normalized growth,"locus YHR013C, strain ard1, hits give low values",0.995
same,normalized growth,"locus YHR027C, strain rpn1, hits give low values",1.01
same,normalized growth,"locus YHR030C, strain SLT2, hits give low values",1 and 0.992
same,normalized growth,"locus YHR079C, strain IRE1 (second series), hits give low values",0.975
same,normalized growth,"locus YHR079C, strain IRE1, hits give low values",0.992
same,normalized growth,"locus YHR094C, strain hxt1, hits give low values",0.992
same,normalized growth,"locus YHR129C, strain ARP1, hits give low values",1
same,normalized growth,"locus YHR142W, strain chs7, hits give low values",1.02
same,normalized growth,"locus YHR200W, strain rpn10, hits give low values",0.983
same,normalized growth,"locus YIL066C, strain RNR3, hits give low values",1.01
same,normalized growth,"locus YIL073C, strain SPO22, hits give low values",0.997
same,normalized growth,"locus YIL125W, strain kgd1, hits give low values",0.996
same,normalized growth,"locus YIR030C, strain dcg1, hits give low values",0.986
same,normalized growth,"locus YJL092W, strain hpr5, hits give low values",1.02
same,normalized growth,"locus YJL095W, strain BCK1 (second series), hits give low values",1.01
same,normalized growth,"locus YJL095W, strain BCK1, hits give low values",0.984 and 1
same,normalized growth,"locus YJL115W, strain asf1, hits give low values",1
same,normalized growth,"locus YJL129C, strain trk1, hits give low values",1.02
same,normalized growth,"locus YJL134W, strain LCB3, hits give low values",0.991
same,normalized growth,"locus YJL154C, strain vps35, hits give low values",1.01
same,normalized growth,"locus YJL164C, strain tpk1, hits give low values",1
same,normalized growth,"locus YJL166W, strain qcr8, hits give low values",1.02
same,normalized growth,"locus YJL168C, strain set2, hits give low values",0.98
same,normalized growth,"locus YJL187C, strain SWE1 (second series), hits give low values",0.994
same,normalized growth,"locus YJL187C, strain SWE1, hits give low values",1
